Data from PubChem BioAssay AID1159580 (chemical genetic matrix, 2015).
Hit rate of the full screen: of about 5,500 compounds, about 2,000 (36%) were called active. Roughly 18% stayed inconclusive and do not appear here. The list shows a part of the results. Values without a mark were called inactive. Cut-off read from the data, not from the text of the source: active = normalized growth mostly below about 0.91 (no sharp cut-off); inconclusive = no clear call, values can overlap the other calls; inactive = mostly above about 0.92.

Assay: chemical genetic growth profiling, strain panel (AID 1159580);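 note: tested at 20 µM; growth read once vehicle control cultures reached saturation at 30 °C; 1 = growth at the plate median or of vehicle wells; lower values mean less growth of the strain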
Settings: growth OD
[1] = S. cerevisiae deletion strains, locus YAL013W, strain DEP1, hits give low values
[2] = S. cerevisiae deletion strains, locus YBR229C, strain ROT2, hits give low values
[3] = S. cerevisiae deletion strains, locus YDL101C, strain DUN1, hits give low values
[4] = S. cerevisiae deletion strains, locus YDL134C, strain PPH21, hits give low values
[5] = S. cerevisiae deletion strains, locus YDR150W, strain NUM1, hits give low values
[6] = S. cerevisiae deletion strains, locus YEL061C, strain CIN8, hits give low values
[7] = S. cerevisiae deletion strains, locus YGR078C, strain PAC10, hits give low values
[8] = S. cerevisiae deletion strains, locus YHR030C, strain SLT2, hits give low values
[9] = S. cerevisiae deletion strains, locus YHR087W, strain rtc3, hits give low values
[10] = S. cerevisiae deletion strains, locus YJR043C, strain POL32, hits give low values
[11] = S. cerevisiae deletion strains, locus YJR075W, strain HOC1, hits give low values
[12] = S. cerevisiae deletion strains, locus YLR039C, strain RIC1, hits give low values
[13] = S. cerevisiae deletion strains, locus YLR058C, strain SHM2 (second series), hits give low values
[14] = S. cerevisiae deletion strains, locus YLR085C, strain ARP6, hits give low values
[15] = S. cerevisiae deletion strains, locus YLR262C, strain YPT6, hits give low values
[16] = S. cerevisiae deletion strains, locus YML094W, strain GIM5, hits give low values
[17] = S. cerevisiae deletion strains, locus YMR219W, strain ESC1, hits give low values
[18] = S. cerevisiae deletion strains, locus YMR263W, strain SAP30, hits give low values
[19] = S. cerevisiae deletion strains, locus YNL153C, strain GIM3, hits give low values
[20] = S. cerevisiae deletion strains, locus YNL298W, strain CLA4 (second series), hits give low values
[21] = S. cerevisiae deletion strains, locus YNL322C, strain KRE1, hits give low values
[22] = S. cerevisiae deletion strains, locus YNR030W, strain Alg12, hits give low values
[23] = S. cerevisiae deletion strains, locus YOL006C, strain TOP1, hits give low values
[24] = S. cerevisiae deletion strains, locus YPL055C, strain LGE1, hits give low values
[25] = S. cerevisiae deletion strains, locus YPL241C, strain CIN2, hits give low values
[26] = S. cerevisiae deletion strains, locus YPR135W, strain CTF4, hits give low values
[27] = S. cerevisiae deletion strains, locus YCL061C, strain MRC1, hits give low values
[28] = S. cerevisiae deletion strains, locus YJL187C, strain SWE1, hits give low values

COC(=O)/C(=C/N(C)C)Sc1cc(C)c(Cl)cc1Cl
normalized growth [1]: 0.945 | normalized growth [2]: 0.968 | normalized growth [3]: 1.01 | normalized growth [4]: 0.983 | normalized growth [5]: 0.958 | normalized growth [6]: 0.951 | normalized growth [7]: 0.979 | normalized growth [8]: 0.296 (active) | normalized growth [9]: 0.939 | normalized growth [10]: 0.983 | normalized growth [11]: 0.935 | normalized growth (S. cerevisiae deletion strains, locus YKL190W, strain CNB1, hits give low values): 0.91 (active) | normalized growth [12]: 0.622 (active) | normalized growth [13]: 0.939 | normalized growth [14]: 0.91 | normalized growth [15]: 0.587 (active) | normalized growth [16]: 0.914 | normalized growth [17]: 0.959 | normalized growth [18]: 0.946 | normalized growth [19]: 0.992 | normalized growth [20]: 0.925 | normalized growth [21]: 0.933 (active) | normalized growth [22]: 0.942 | normalized growth [23]: 0.978 | normalized growth [24]: 0.922 | normalized growth [25]: 0.947 | normalized growth [26]: 0.747

CC(C)(C)c1cc(-c2csc(-c3ccc(Cl)cc3)n2)cc(C(C)(C)C)c1O
normalized growth [1]: 1 | normalized growth [2]: 1.02 | normalized growth [27]: 1.01 | normalized growth [3]: 1.02 | normalized growth [4]: 1.02 | normalized growth [5]: 0.943 | normalized growth [6]: 1.03 | normalized growth [7]: 1.01 | normalized growth [8]: 1.09 | normalized growth [9]: 1.01 | normalized growth [28]: 1.02 | normalized growth [10]: 1.01 | normalized growth [11]: 1.03 | normalized growth [12]: 1.09 | normalized growth [13]: 1.02 | normalized growth [14]: 1.22 [resistant] (active) | normalized growth [15]: 1.05 | normalized growth [16]: 1.03 | normalized growth [17]: 1.01 | normalized growth [18]: 0.96 | normalized growth [19]: 1 | normalized growth [20]: 1.04 | normalized growth [21]: 1.01 | normalized growth [22]: 1.03 | normalized growth [23]: 1.18 | normalized growth [24]: 0.911 | normalized growth [25]: 1.01 | normalized growth [26]: 1.07 | normalized growth (S. cerevisiae strains, strain wild type, hits give low values): 1.02

CC(C)(C)c1ccc(-c2nc(-c3cc(C(C)(C)C)c(O)c(C(C)(C)C)c3)cs2)cc1
normalized growth [1]: 1.01 | normalized growth [2]: 1 | normalized growth [27]: 1.03 | normalized growth [3]: 1.02 | normalized growth [4]: 1.02 | normalized growth [5]: 0.912 | normalized growth [6]: 1.03 | normalized growth [7]: 1.02 | normalized growth [8]: 1.09 | normalized growth [9]: 1.01 | normalized growth [28]: 1.01 | normalized growth [10]: 1.01 | normalized growth [11]: 1.03 | normalized growth [12]: 1.08 | normalized growth [13]: 1.01 | normalized growth [14]: 1.21 | normalized growth [15]: 1.04 | normalized growth [16]: 1.03 | normalized growth [17]: 1.01 | normalized growth [18]: 0.947 | normalized growth [19]: 0.988 | normalized growth [20]: 1.05 | normalized growth [21]: 1.01 | normalized growth [22]: 1.03 | normalized growth [24]: 1.17 | normalized growth [25]: 1.13 | normalized growth [26]: 1.07

Cc1ccc(-c2csc(-c3ccc(Cl)cc3)n2)c(C)c1
normalized growth [1]: 0.979 | normalized growth [2]: 0.978 | normalized growth [3]: 0.968 | normalized growth [5]: 0.987 | normalized growth [6]: 0.914 | normalized growth [7]: 0.989 | normalized growth [8]: 0.611 (active) | normalized growth [9]: 0.956 | normalized growth [28]: 0.994 | normalized growth [10]: 0.994 | normalized growth [11]: 1.01 | normalized growth [12]: 0.926 | normalized growth [13]: 0.988 | normalized growth [14]: 0.753 (active) | normalized growth [15]: 0.952 | normalized growth [16]: 0.9 | normalized growth [17]: 0.998 | normalized growth [18]: 1.01 | normalized growth [19]: 1.01 | normalized growth [20]: 0.908 | normalized growth [21]: 0.987 | normalized growth [22]: 0.949 | normalized growth [23]: 0.686 (active) | normalized growth [24]: 0.968 | normalized growth [25]: 1.1 | normalized growth [26]: 0.772
